About 2,000 (36%) of roughly 5,500 compounds were called active. About 18% were inconclusive and are not listed. Rule as the data show it: active = normalized growth mostly below about 0.91 (no sharp cut-off); inconclusive = no clear call, values can overlap the other calls; inactive = mostly above about 0.92. This is one part of the list.
Assay: chemical genetic growth profiling, strain panel (AID 1159580);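 also: tested at 20 µM; growth read once vehicle control cultures reached saturation at 30 °C; 1 = growth at the plate median or of vehicle wells; lower values mean less growth of the strain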
Details: S. cerevisiae deletion strains, growth OD
[1] = locus YDL101C, strain DUN1, stronger effect = lower value
[2] = locus YHR030C, strain SLT2, stronger effect = lower value

Measured: normalized growth

O=[N+]([O-])c1cc(Br)cnc1Sc1nnc(SCC2CC2)s1
active: locus YDL214C, strain PRR2, stronger effect = lower value 0.458 | locus YER123W, strain YCK3, stronger effect = lower value 0.529 | locus YFR019W, strain FAB1, stronger effect = lower value 0.721 | locus YGR092W, strain DBF2, stronger effect = lower value 0.484 | [2] 0.197 | locus YHR079C, strain IRE1, stronger effect = lower value 0.418 | locus YJL095W, strain BCK1, stronger effect = lower value 0.35 | locus YJL157C, strain FAR1, stronger effect = lower value 0.533 | locus YJR066W, strain TOR1 (second series), stronger effect = lower value 0.531 | locus YKL048C, strain ELM1, stronger effect = lower value 0.778 | locus YKL067W, strain YNK1, stronger effect = lower value 0.39 | locus YKL101W, strain HSL1, stronger effect = lower value 0.542 | locus YLR113W, strain HOG1, stronger effect = lower value 0.554 | locus YLR133W, strain CKI1, stronger effect = lower value 0.574 | locus YML070W, strain DAK1, stronger effect = lower value 0.465 | locus YMR205C, strain PFK2 (second series), stronger effect = lower value 0.387 | locus YNL020C, strain ARK1, stronger effect = lower value 0.418 | locus YNL183C, strain NPR1, stronger effect = lower value 0.351 | locus YNL307C, strain MCK1 (second series), stronger effect = lower value 0.556 | locus YOL136C, strain PFK27, stronger effect = lower value 0.633 | locus YOR061W, strain CKA2, stronger effect = lower value 0.174 | locus YOR231W, strain MKK1, stronger effect = lower value 0.333 | locus YPL031C, strain PHO85, stronger effect = lower value 0.55 | locus YPL153C, strain RAD53, stronger effect = lower value 0.629 | locus YPL256C, strain CLN2, stronger effect = lower value 0.515
inactive: locus YAR019C, strain CDC15, stronger effect = lower value 0.928 | locus YBL105C, strain PKC1, stronger effect = lower value 0.96 | locus YBR135W, strain CKS1, stronger effect = lower value 0.932 | locus YBR136W, strain MEC1, stronger effect = lower value 0.959 | locus YBR160W, strain CDC28, stronger effect = lower value 0.953 | locus YDL017W, strain CDC7, stronger effect = lower value 0.961 | locus YDL028C, strain MPS1, stronger effect = lower value 0.935 | [1] 0.965 | locus YDL108W, strain KIN28, stronger effect = lower value 0.952 | locus YDL132W, strain cdc53, stronger effect = lower value 0.936 | locus YDR052C, strain DBF4, stronger effect = lower value 0.964 | locus YDR054C, strain cdc34, stronger effect = lower value 0.947 | locus YDR226W, strain ADK1, stronger effect = lower value 0.927 | locus YDR477W, strain SNF1, stronger effect = lower value 0.767 | locus YER133W, strain GLC7, stronger effect = lower value 0.762 | locus YFL009W, strain cdc4, stronger effect = lower value 0.93 | locus YFL029C, strain CAK1, stronger effect = lower value 0.943 | locus YFR003C, strain YPI1, stronger effect = lower value 0.962 | locus YFR028C, strain CDC14, stronger effect = lower value 0.943 | locus YGR040W, strain KSS1, stronger effect = lower value 0.771 | locus YGR052W, strain FMP48, stronger effect = lower value 0.7 | locus YHR082C, strain KSP1, stronger effect = lower value 0.707 | locus YHR205W, strain SCH9, stronger effect = lower value 0.609 | locus YIL147C, strain SLN1, stronger effect = lower value 0.952 | locus YJL128C, strain PBS2, stronger effect = lower value 0.948 | locus YJR016C, strain ILV3, stronger effect = lower value 0.944 | locus YJR066W, strain TOR1, stronger effect = lower value 0.621 | locus YKL193C, strain SDS22, stronger effect = lower value 0.935 | locus YKL203C, strain TOR2, stronger effect = lower value 0.872 | locus YLR403W, strain SFP1, stronger effect = lower value 0.754 | locus YMR001C, strain CDC5, stronger effect = lower value 0.928 | locus YMR277W, strain FCP1, stronger effect = lower value 0.924 | locus YNL006W, strain LST8, stronger effect = lower value 0.961 | locus YNL161W, strain CBK1, stronger effect = lower value 0.939 | locus YNL207W, strain RIO2, stronger effect = lower value 0.929 | locus YNL222W, strain SSU72, stronger effect = lower value 0.944 | locus YOL078W, strain AVO1, stronger effect = lower value 0.927 | locus YOR119C, strain RIO1, stronger effect = lower value 0.818 | locus YOR329C, strain SCD5, stronger effect = lower value 0.962 | locus YPL204W, strain HRR25, stronger effect = lower value 0.751 | locus YPL209C, strain IPL1, stronger effect = lower value 0.958 | locus YPR025C, strain CCL1, stronger effect = lower value 0.95 | locus YPR106W, strain ISR1, stronger effect = lower value 0.978 | locus YPR111W, strain DBF20, stronger effect = lower value 0.96 | strain NNK1, stronger effect = lower value 0.969 | strain TSCII, stronger effect = lower value 0.929

CC(C)(C)NS(=O)(=O)NC(C)(C)C
inactive: locus YAL013W, strain DEP1, stronger effect = lower value 0.995 | locus YBR229C, strain ROT2, stronger effect = lower value 1 | locus YCL061C, strain MRC1, stronger effect = lower value 1.03 | [1] 0.977 | locus YDR150W, strain NUM1, stronger effect = lower value 0.88 | locus YEL061C, strain CIN8, stronger effect = lower value 1.01 | locus YGR078C, strain PAC10, stronger effect = lower value 0.999 | [2] 0.952 | locus YHR087W, strain rtc3, stronger effect = lower value 0.964 | locus YJL187C, strain SWE1, stronger effect = lower value 0.999 | locus YJR043C, strain POL32, stronger effect = lower value 0.998 | locus YJR075W, strain HOC1, stronger effect = lower value 1.02 | locus YKL190W, strain CNB1, stronger effect = lower value 1 | locus YLR039C, strain RIC1, stronger effect = lower value 1.02 | locus YLR058C, strain SHM2 (second series), stronger effect = lower value 1 | locus YLR085C, strain ARP6, stronger effect = lower value 0.999 | locus YLR262C, strain YPT6, stronger effect = lower value 1.02 | locus YML094W, strain GIM5, stronger effect = lower value 0.976 | locus YMR219W, strain ESC1, stronger effect = lower value 0.995 | locus YMR263W, strain SAP30, stronger effect = lower value 1.04 | locus YNL128W, strain TEP1, stronger effect = lower value 0.997 | locus YNL153C, strain GIM3, stronger effect = lower value 1.01 | locus YNL298W, strain CLA4 (second series), stronger effect = lower value 0.973 | locus YNL322C, strain KRE1, stronger effect = lower value 1 | locus YNR030W, strain Alg12, stronger effect = lower value 1.01 | locus YOL006C, strain TOP1, stronger effect = lower value 1.01 | locus YPL055C, strain LGE1, stronger effect = lower value 0.921 | locus YPR135W, strain CTF4, stronger effect = lower value 1.02
active: locus YPL241C, strain CIN2, stronger effect = lower value 1.16 [resistant]
